Compound activity (PubChem BioAssay)
This is a sample that favours compounds with a hit; in the whole collection about 1.7% have one here.
OPRM1-OPRD1 inv: inverse agonist of human OPRM1-OPRD1 heterodimerization | AID 504357 | cell-based MOR-DOR heterodimer luminescence, inverse agonism | inhibition, % at 9.3 µM | hit rate 0.21% among 340,000 | P35372+P41143; in the data active means inhibition above about 22%, passing the limit was not always enough
HTR5A ag ctr: HTR5A agonism, opioid heterodimer counter-screen; HTR5A agonist assay, luminescence, cell-based; activation, % at 9.3 µM; hit rate 0.61% among 340,000; AID 504692; in the data active means activation mostly above about 9.5%, no sharp cut-off; inactive means mostly below about 7.6%
Target sequence (P47898 whole entry, looked up): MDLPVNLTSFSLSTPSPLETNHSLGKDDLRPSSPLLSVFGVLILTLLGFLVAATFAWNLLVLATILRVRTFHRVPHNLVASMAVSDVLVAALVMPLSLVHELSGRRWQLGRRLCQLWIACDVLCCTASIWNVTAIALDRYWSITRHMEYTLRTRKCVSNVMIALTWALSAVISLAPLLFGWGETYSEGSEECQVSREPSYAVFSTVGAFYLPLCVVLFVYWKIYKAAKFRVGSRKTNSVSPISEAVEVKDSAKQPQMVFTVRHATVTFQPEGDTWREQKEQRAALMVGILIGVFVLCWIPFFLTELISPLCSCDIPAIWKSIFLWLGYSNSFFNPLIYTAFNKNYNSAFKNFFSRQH
V-ATPase pHluor: alters yeast V-ATPase proton transport | S. cerevisiae, pHLuorin cytosolic pH fluorescence | response, % at 10 µM | AID 504577 | hit rate 0.37% among 350,000; in the data active means response mostly above about 7.3%, no sharp cut-off; inactive means mostly below about 5.4%; further: actives read high
HTR5A inv ag: inverse agonist of human HTR5A in OPRM1-OPRD1 counter-screen; P47898; HTR5A cell line, luminescence, inverse agonism; inhibition, % at 9.3 µM; hit rate 0.083% among 340,000; in the data active means inhibition mostly above about 23%, no sharp cut-off; inactive means mostly below about 18%
beta cell repl: inducers of beta-cell replication in MIN6 cells; MIN6 cells proliferation, ATPlite luminescence, 48 h; cells starved in 0.2% serum; 100% = growth in 10% serum; hit rate 0.29% among 330,000; proliferation, % at 10 µM; AID 2380;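 active means compounds whose signal lies at least 3.5 SD above the mean of all wells on their plate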
MOR-DOR ag: agonists of human mu-delta opioid receptor heterodimerization; P35372+P41143; cells, OPRM1-OPRD1 heterodimerization, luminescence; activation, % at 9.3 µM; hit rate 0.3% among 340,000
OPRM1-D1 ag cf: confirmation of human OPRM1-OPRD1 heterodimerization agonists. shares compounds with MOR-DOR ag. cells, MOR-DOR heterodimerization, luminescence complementation. activation, % at 9.3 µM. hit rate 45% among 830
HTR5A ag ctr2: activates human HTR5A in OPRM1-OPRD1 agonist counter-screen | shares compounds with MOR-DOR ag | HTR5A agonist counterscreen, cell luminescence | activation, % at 9.3 µM | hit rate 8% among 830; in the data active means activation above about 17%
OPRM1-D1 inv cf: OPRM1-OPRD1 heterodimer inverse agonism, confirmation; shares compounds with OPRM1-OPRD1 inv; hit rate 20% among 580; inhibition, % at 9.3 µM; cells expressing OPRM1/OPRD1 heterodimer, luminescence; in the data active means inhibition above about 32%
HTR5A inv count: inverse agonist of human HTR5A in OPRM1-OPRD1 counter-screen; shares compounds with OPRM1-OPRD1 inv; HTR5A-expressing cells, luminescence, inverse agonism; inhibition, % at 9.3 µM; 580 tested, under 10 active; call rule not given here
Hits are given with their value; n = inactive; x = not tested or not shown. Unless noted, no stated cut-off is given here; in the data, active means activation above about 18%; inactive means the rest.

SMILES	OPRM1-OPRD1 inv	HTR5A ag ctr	V-ATPase pHluor	HTR5A inv ag	beta cell repl	MOR-DOR ag	OPRM1-D1 ag cf	HTR5A ag ctr2	others
CC(=O)c1ccc(OC(C)C)c(Cc2c(O)[nH]c(=S)[nH]c2=O)c1	n	n	n	n	n	n	x	x
CC(C)(C)OC(=O)c1c(N)n(Cc2ccco2)c2nc3ccccc3nc12	40	n	n	n	n	n	x	x	OPRM1-D1 inv cf=96;HTR5A inv count=n
CN(C)C1(CNC(=O)c2ccc(Cl)c(S(=O)(=O)NCc3ccco3)c2)CCCCC1	n	n	n	n	n	71	80	n
CC12CC[C@H]3[C@@H](CCC4(O)C[C@H](O)CCC34/C=N/NC(=O)c3ccccc3Cl)C1(O)CCC2C1=CC(=O)OC1 (stereo partly specified)	n	n	n	n	n	n	x	x
CN(C)C1(CNC(=O)Cc2ccccc2F)CCCCC1	n	n	n	n	n	n	x	x
CC12CCC3C(CCC4(O)CC(O)CCC34C=NO)C1(O)CCC2C1=COC(=O)C1 (stereo unspecified)	n	31	n	n	x	77	n	n
C[C@]12CCC3C(CCC4=CC(O)CC[C@@]43/C=N/O)C1(O)CCC2C1=CC(=O)OC1 (stereo partly specified)	n	29	n	n	n	69	38	22
COC(=O)C1=C(c2ccccc2)C[C@@H]2CC[C@H]1N2C(=O)NC1CCCCC1	n	n	n	n	n	n	x	x
COC12CCC3(CC1C(C)(O)C(C)(C)C)[C@H]1Cc4ccc(O)c5c4[C@@]3(CCN1CC1CC1)C2O5 (stereo partly specified)	x	n	n	n	n	x	x	53
CCC(=NCc1cccnc1)c1c(O)n(-c2ccc(Cl)cc2)c(=O)[nH]c1=O	n	n	n	n	n	n	x	x
CC(CN1CCOCC1)OC(=O)Cc1ccccc1 (stereo unspecified)	n	n	n	n	n	n	x	x
CCCCN=C[C@]12CCC(O)CC1(O)CCC1[C@@H]2CC[C@]2(C)[C@H](C3C=CC(=O)O3)CCC12O (stereo partly specified)	n	31	n	n	n	71	36	27
O=C(CN1CCCCC1)c1ccc2c(c1)OCO2	n	n	n	n	n	n	x	x
CCCCNC(=O)Nc1ccc(C(O)(C(=O)OCC)C(F)(F)F)cc1 (stereo unspecified)	n	n	n	n	n	n	x	x
CCN1CCOC(c2ccccc2)C1 (stereo unspecified)	n	n	n	n	x	n	x	x
CCC1C2Cn3c(nc4ccccc43)C1N(C)O2 (stereo unspecified)	n	n	n	n	n	n	x	x
Cc1ccc(C2SCC(=O)Nc3c2c(=O)[nH]n3C2CCOC(C)(C)C2)cc1 (stereo unspecified)	n	n	n	n	n	n	x	x
C[C@H]1O[C@@H](OC2CC[C@]3(C=O)[C@H]4CC[C@]5(C)[C@@H](C6=CC(=O)OC6)CC[C@]5(O)[C@@H]4CC[C@]3(O)C2)CC2OC(C)(C)OC21 (stereo partly specified)	n	33	n	n	x	73	n	n
C[C@]12CC[C@H]3[C@@H](CC[C@]4(O)C[C@@H](O)CC[C@]34C=O)[C@@]1(O)CC[C@@H]2C1=CC(=O)OC1	n	n	n	n	n	70	n	n
CC1OC(OC2C=C3CCC4C(CCC5(C)C(c6ccc(=O)oc6)CCC45O)C3(C)CC2)C(O)C(OC2OC(CO)C(O)C(O)C2O)C1O (stereo unspecified)	n	26	n	n	x	92	n	n
O=C1/C(=C/c2ccccc2)C[C@@]2(O)[C@H]3Cc4ccc(O)c5c4[C@@]2(CCN3CC2CC2)C1O5 (stereo partly specified)	n	n	n	n	n	n	x	x
CC1(C)CC(n2[nH]c(=O)c3c2NC(=O)CSC3c2ccccc2)CCO1 (stereo unspecified)	31	n	n	n	n	n	x	x	OPRM1-D1 inv cf=n;HTR5A inv count=n
CC12CCC3C(CCC4(O)CC(O)CCC34C=O)C1(O)CCC2C1=CC(=O)OC1 (stereo unspecified)	n	29	n	n	x	79	41	24
COc1cc2c3cc1Oc1cc(ccc1O)C[C@@H]1c4c(cc(OC)c(O)c4Oc4ccc(cc4)C[C@H]3N(C)CC2)CCN1C	n	n	n	n	n	34	65	n
CC(=O)OC1CC(OC2C(O)CC(OC3C(O)CC(OC4CCC5(C)C(CCC6C5CCC5(C)C(C7=CC(=O)OC7)C(O)CC65O)C4)OC3C)OC2C)OC(C)C1OC1OC(CO)C(O)C(O)C1O (stereo unspecified)	n	19	n	n	x	72	38	28
SMILES	OPRM1-OPRD1 inv	HTR5A ag ctr	V-ATPase pHluor	HTR5A inv ag	beta cell repl	MOR-DOR ag	OPRM1-D1 ag cf	HTR5A ag ctr2	others
CO[C@H]1CC=C2CCN3CCC4=C(CC(=O)OC4)[C@]23C1	n	n	n	n	n	n	x	x
Cc1cc(C)cc(NC2=NCCCS2)c1	n	n	n	n	n	n	x	x
COC12CCC3(CC1C(C)(O)C(C)(C)C)[C@H]1Cc4ccc(OC5OC(C(=O)O)[C@@H](O)C(O)[C@H]5O)c5c4[C@@]3(CCN1CC1CC1)C2O5 (stereo partly specified)	n	n	n	n	n	18	84	n
CC(=O)OC1CC2(O)C3CCC4CC(O)CCC4(C)C3CCC2(C)C1C1=CC(=O)OC1 (stereo unspecified)	n	28	n	n	x	81	n	62
CCC(=O)OC(Cc1ccccc1)(c1ccccc1)[C@H](C)CN(C)C (stereo partly specified)	n	n	n	n	n	81	80	n
Cc1cc(-c2ccccc2)cc(C)[n+]1Cc1ccccc1	n	n	n	n	n	53	n	n
COc1cc2c3cc1Oc1c(OC)c(OC)cc4c1[C@H](Cc1ccc(cc1)Oc1cc(ccc1O)C[C@H]3N(C)CC2)N(C)CC4	n	n	n	n	n	n	x	x
COc1ccc(-n2c(O)c(C=NCCN3CCN(C(C)=O)CC3)c(=O)[nH]c2=S)cc1	n	n	n	n	n	n	x	x
COc1ccc(C(CNC(=O)c2ccc3c(c2)CCC3)N(C)C)cc1 (stereo unspecified)	n	n	n	n	n	400	512	n
C=C1CC[C@@]2(O)[C@H]3Cc4ccc(O)c5c4[C@@]2(CCN3CC2CC2)[C@H]1O5	x	x	x	x	n	x	x	x
Cc1ccsc1C(=O)C1CCCN(Cc2sc(N(C)C)nc2Cl)C1 (stereo unspecified)	n	n	n	n	n	n	x	x
